A selection: hits, their analogues and other compounds. The true share with any hit is near 3.5%.
DNMT1 block: blocks human DNA methyltransferase DNMT1. P26358. DNMT1 molecular beacon, Hinp1I cleavage, fluorescence. inhibition (reported as % activation of signal), % at 10 µM. actives 0.83% (n = 360,000); in the data active = inhibition above about 50%
rCAG RNA binder: binds r(CAG) RNA repeats; r(CAG) RNA repeat, TO-PRO-1 dye displacement fluorescence; inhibition, % at 3 µM; actives 1.3% (n = 370,000);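 active = inhibition above the plate cutoff, the mean of all test compounds on that plate plus 3 SD, cut at about 35% in these data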;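 also: 0% = DMSO alone and 100% = 100 µM mitoxantrone as full dye displacement; higher means more dye released from RNA so lower well fluorescence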
PG9 Ab binder: small molecules binding HIV-1 gp120 antibody PG9; TR-FRET gp120-PG9 antibody binding; inhibition, % at 6.7 µM; actives 0.43% (n = 360,000); AID 624416; in the data active = inhibition above about 8.5%
MBD2 inh: inhibitors of human MBD2 binding to methylated oligonucleotide; TR-FRET; inhibition, % at 4.4 µM; actives 0.31% (n = 370,000); AID 686964; in the data active = inhibition above about 13%
UHRF1 MBD2 ctr: human UHRF1 methylated DNA binding inhibitors; Q96T88; UHRF1 binding to methylated oligo, TR-FRET; inhibition, % at 4.4 µM; actives 0.75% (n = 370,000); AID 687016;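 also: UHRF1 SRA domain binding a hemimethylated CpG hairpin DNA probe; 0% = median of test compound wells and 100% = reference inhibitor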
Target sequence (Q96T88 whole entry, looked up, the tested form may be a part): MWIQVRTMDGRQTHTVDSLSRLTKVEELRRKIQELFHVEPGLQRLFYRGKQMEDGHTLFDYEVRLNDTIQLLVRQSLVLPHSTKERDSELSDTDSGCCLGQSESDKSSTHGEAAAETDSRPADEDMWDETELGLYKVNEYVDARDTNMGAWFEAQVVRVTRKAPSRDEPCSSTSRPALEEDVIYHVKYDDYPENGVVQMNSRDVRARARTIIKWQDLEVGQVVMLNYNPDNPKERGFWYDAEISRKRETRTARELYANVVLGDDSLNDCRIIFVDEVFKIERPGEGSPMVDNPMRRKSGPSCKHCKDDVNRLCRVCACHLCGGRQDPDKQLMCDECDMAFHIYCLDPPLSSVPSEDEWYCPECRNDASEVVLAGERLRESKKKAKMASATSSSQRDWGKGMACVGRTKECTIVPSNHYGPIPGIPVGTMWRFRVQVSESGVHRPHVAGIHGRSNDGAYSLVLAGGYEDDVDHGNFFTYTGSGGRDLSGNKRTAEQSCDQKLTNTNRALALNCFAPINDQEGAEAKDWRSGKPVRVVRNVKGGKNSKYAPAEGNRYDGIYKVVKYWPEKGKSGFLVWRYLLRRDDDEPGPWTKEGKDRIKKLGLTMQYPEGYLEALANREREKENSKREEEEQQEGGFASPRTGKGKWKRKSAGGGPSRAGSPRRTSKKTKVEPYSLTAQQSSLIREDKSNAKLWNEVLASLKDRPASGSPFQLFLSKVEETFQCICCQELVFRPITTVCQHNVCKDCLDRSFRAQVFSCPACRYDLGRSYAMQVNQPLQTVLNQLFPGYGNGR
LEDGF integ inh: blocks HIV-1 LEDGF/p75-dependent DNA integration | inhibition, % at 3.7 µM | AID 743269 | TR-FRET IN-LEDGF/p75 DNA integration, Eu/Cy5 | actives 0.64% (n = 370,000);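 active = inhibition above the screen-wide mean plus 3 SD, cut at about 13% in these data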;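 also: signal is the Cy5 over europium emission ratio at 671 and 618 nm; 0% = plate median of compound wells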
UHRF1 DNA bind: inhibits human UHRF1 binding to methylated oligonucleotide, MBD2 counter-screen. inhibition, % at 4.4 µM. TR-FRET. shares compounds with MBD2 inh. actives 25% (n = 1,000);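 also: UHRF1 SRA domain binding a labeled hemimethylated CpG hairpin DNA; 0% = vehicle only and 100% = reference inhibitor with vehicle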
MBD2 DBD conf: confirmation of human MBD2-DBD methylated oligonucleotide binding inhibitors; TR-FRET MBD2-DBD binding to methylated oligonucleotide; AID 720531; actives 26% (n = 1,000); shares compounds with MBD2 inh; inhibition, % at 4.4 µM; in the data active = inhibition above about 14%
IN multimer up: activates HIV-1 integrase multimerization in LEDGF counter-screen | AID 1053131 | activation, % at 7.7 µM | shares compounds with LEDGF integ inh | actives 17% (n = 2,000) | TR-FRET HIV-1 integrase multimerization, biochemical; in the data active = activation above about 8.9%
TRFRET interf: TR-FRET optical interference, LEDGF/p75 integration counter-screen. shares compounds with LEDGF integ inh. TR-FRET optical interference counterscreen, HIV-1 IN multimerization. inhibition, % at 7.7 µM. 2,000 tested, under 10 active. AID 1053135;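 active = inhibition above the mean over all tested compounds plus 3 SD, which no compound reached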;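 also: 0% = integrase with antibodies and DMSO and 100% = antibodies without integrase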
LEDGF integ conf: LEDGF/p75-dependent HIV-1 integration inhibition, confirmation; inhibition, % at 3.7 µM; AID 1053136; actives 36% (n = 2,000); shares compounds with LEDGF integ inh; TR-FRET LEDGF/p75-dependent HIV-1 integration, biochemical; in the data active = inhibition above about 14%
An asterisk follows results filed as active; nt = not tested or not shown; ! = repeats disagree. Rule as the data show it, unless noted: active = inhibition above about 21%; inactive = the rest.

SMILES	DNMT1 block	rCAG RNA binder	PG9 Ab binder	MBD2 inh	UHRF1 MBD2 ctr	LEDGF integ inh	UHRF1 DNA bind	MBD2 DBD conf	IN multimer up	TRFRET interf	LEDGF integ conf
Cc1ccccc1OCCOC(=O)c1cc(S(=O)(=O)N2CCCCC2)ccc1N1CCOCC1	-7	8	2	0	-1	-4	nt	nt	nt	nt	nt
CC(=O)c1ccc(Nc2nc(C(N)COCc3ccccc3)cs2)cc1 (configuration not stated)	-40	14	-1	0	-2	0	nt	nt	nt	nt	nt
N#C/C(=C\c1cc(O)c(O)c(O)c1)C(N)=O	10	1	-22	32*	47*	68*	3	-11	31*	-154	31*
CSc1nc(N(CCO)CCO)c2sc3nc(-c4ccco4)c4c(c3c2n1)CCC4	96*	23	1	18*	24*	16*	31*	36*	12*	-60	53*
O=C1CCC[C@@H]2Cc3nc4cc5c(cc4cc3[C@@H]3CCN1[C@H]23)OCO5	4	6	2	0	-4	-1	nt	nt	nt	nt	nt
COc1ccc(C(c2c(C)[nH]n(-c3ccccc3)c2=O)c2c(C)[nH]n(-c3ccccc3)c2=O)cc1OC	-5	15	-2	16*	21	26*	1	0	4	-16	8
CCCCNC(=O)C[C@H]1C[C@@]2(C(=O)OC)C(=C[C@H](C(C)C)O[C@@H]2C2CC2)N(Cc2ccc(Cl)cc2Cl)C1=O	nt	1	nt	1	-2	-3	nt	nt	nt	nt	nt
O=C1NC2c3c(Cl)sc(Cl)c3C(=O)C2O1 (configuration not stated)	91*	31	-2	14*	35*	11	32*	16*	nt	nt	nt
CC1(C)CC(=O)C=C(c2n[nH]nc2C2CC2)C1	7	1	-1	0	0	-4	nt	nt	nt	nt	nt
O=C1C=C(Nc2cccc(O)c2)CC(c2ccco2)C1 (configuration not stated)	-4	11	-3	-6	-2	14*	nt	nt	-1	3	7
COc1ccccc1Cc1c(-c2ccc(OC)c(OC)c2)nc2cc(C)c(Br)c(C)n12	nt	3	0	19*	26*	18*	-1	3	0	1	-7
Nc1ccc(C(CC(=O)O)n2cccc2)cc1 (configuration not stated)	15	12	0	43*	100*	65*	9	1	0	-1	4
C/C(=N/Nc1ncc(Br)cn1)c1ccc(Br)cc1	-1	22	-1	-1	-3	2	nt	nt	nt	nt	nt
O=C(COc1ccc(Br)cc1)Nc1ccc(C(=O)Nc2ccccc2C(=O)O)cc1	-3	20	-3	-1	1	-3	nt	nt	nt	nt	nt
CN1C2=N[C@@H](c3ccc4c(c3)OCO4)CC(=O)N2/C(=C\c2ccccc2)[C@@H]1c1ccccc1	nt	nt	nt	-3	2	0	nt	nt	nt	nt	nt
O=C(Cn1cnc2c(nnn2-c2ccccc2)c1=O)NCc1ccc(F)cc1	30	14	3	7	32*	15*	nt	nt	6	-29	3
Nc1ccc2nc(-c3cccc(-c4nc5ccc(N)cc5[nH]4)c3)[nH]c2c1	-8	22	-13	14*	26*	16*	4	4	60*	-213	-11

Screening data: PubChem BioAssay, several laboratories
